Over roughly 8,300 sequences, “log2 fold change of degron read counts, EGFP-low vs EGFP+ sorted cells (limma voom), compound-induced degradation” has its median near -1.1; the highest 2% begin near 3.2. Many of the other results were omitted from the sample, so the highest values are more common in it than they were.

This assay deals with T1, CRBN, Q96SW2.
T1 chain: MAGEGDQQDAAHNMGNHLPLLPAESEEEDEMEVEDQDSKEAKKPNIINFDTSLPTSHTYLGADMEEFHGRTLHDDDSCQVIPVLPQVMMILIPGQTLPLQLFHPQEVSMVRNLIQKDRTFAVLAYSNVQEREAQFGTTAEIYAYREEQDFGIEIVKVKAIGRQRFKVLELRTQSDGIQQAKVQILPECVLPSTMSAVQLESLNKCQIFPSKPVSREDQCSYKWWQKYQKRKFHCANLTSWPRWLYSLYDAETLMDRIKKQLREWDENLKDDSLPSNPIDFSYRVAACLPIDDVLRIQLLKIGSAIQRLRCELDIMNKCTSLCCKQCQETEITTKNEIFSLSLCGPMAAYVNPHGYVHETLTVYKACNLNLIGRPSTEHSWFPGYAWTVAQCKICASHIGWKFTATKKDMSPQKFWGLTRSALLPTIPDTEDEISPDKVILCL
In words: log2 fold change of degron read counts, EGFP-low vs EGFP+ sorted cells (limma voom), compound-induced degradation; higher = more compound-induced degradation of the degron-EGFP fusion; degrons are variants of IKZF1/3 zinc finger 2; compound dose not given here. Conditions: Jurkat, 18 h.

[1] abbreviates: compound: compound 19 (5-tert-butyl-thalidomide).
The mark [2] stands for this setting: compound: compound 22 (5-morpholino-thalidomide).
[3] abbreviates: compound: compound 33 (diphenyl IMiD analogue).
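Also: pooled lentiviral library of zinc finger degron-EGFP fusions in mCherry-positive Jurkat cells, FACS-sorted after compound exposure, with degron abundance counted by next-generation sequencing.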

For the sequence FQCDQCGAWFTQKGNLLRHIKL [46F_47Q_49D_50Q_52G_53A_54W_55F_67L_, Q9UKT9], the “log2 fold change of degron read counts” value runs as follows: under setting [1], -2.29; under setting [2], -2.57; under setting [3], -1.93; (compound: thalidomide) -1.39.

As to FFCNVCGAAFTQKGNLLRHIKL [46F_47F_49N_50V_52G_53A_54A_55F_67L_, Q9UKT9], the “log2 fold change of degron read counts” value was 1.2 under setting [1], 1.43 under setting [2], 0.704 under setting [3] and -0.812 (compound: thalidomide).

FQCPICGAYFTQKGNLLRHIKL [46F_47Q_49P_50I_52G_53A_54Y_55F_67L_, Q9UKT9]: the “log2 fold change of degron read counts” value under setting [1] is -1.06, the “log2 fold change of degron read counts” value under setting [2] worked out at 0.884, the “log2 fold change of degron read counts” value under setting [3] worked out at 1.61 and the “log2 fold change of degron read counts” value (compound: thalidomide) was determined as 3.36.

On to FNCPICGAYFTQKGNLLRHIKL [46F_47N_49P_50I_52G_53A_54Y_55F_67L_, Q9UKT9], for which the “log2 fold change of degron read counts” value under setting [1] was determined as 2.2, the “log2 fold change of degron read counts” value under setting [2] worked out at 1.13, the “log2 fold change of degron read counts” value under setting [3] is 0.721 and the “log2 fold change of degron read counts” value (compound: thalidomide) was determined as 0.825.

Turning to FICPICGAYFTQKGNLLRHIKL [46F_47I_49P_50I_52G_53A_54Y_55F_67L_, Q9UKT9], the “log2 fold change of degron read counts” value under setting [1] is -0.481, the “log2 fold change of degron read counts” value under setting [2] amounted to 2.03, the “log2 fold change of degron read counts” value under setting [3] worked out at 1.75 and the “log2 fold change of degron read counts” value (compound: thalidomide) was found to be 1.86.

Consider FCCPICGAYFTQKGNLLRHIKL [46F_47C_49P_50I_52G_53A_54Y_55F_67L_, Q9UKT9], for which the “log2 fold change of degron read counts” value was determined as 1.38 under setting [1], 1.19 under setting [2], 1.52 under setting [3] and 1.42 (compound: thalidomide).

FTCPICGAYFTQKGNLLRHIKL [46F_47T_49P_50I_52G_53A_54Y_55F_67L_, Q9UKT9]: the “log2 fold change of degron read counts” value reads like this: under setting [1], 1; under setting [2], 2.25; under setting [3], 2.83; (compound: thalidomide) 3.31.

FWCPICGAYFTQKGNLLRHIKL [46F_47W_49P_50I_52G_53A_54Y_55F_67L_, Q9UKT9]: the “log2 fold change of degron read counts” value reads like this: under setting [1], 2.72; under setting [2], 2.69; under setting [3], 2.4; (compound: thalidomide) 0.973.

For FVCPICGAYFTQKGNLLRHIKL [46F_47V_49P_50I_52G_53A_54Y_55F_67L_, Q9UKT9], the “log2 fold change of degron read counts” value under setting [1] worked out at 0.319, the “log2 fold change of degron read counts” value under setting [2] was determined as 1.86, the “log2 fold change of degron read counts” value under setting [3] came to 1.7 and the “log2 fold change of degron read counts” value (compound: thalidomide) came to 2.59.

FYCPICGAYFTQKGNLLRHIKL [46F_47Y_49P_50I_52G_53A_54Y_55F_67L_, Q9UKT9]: the “log2 fold change of degron read counts” value reads like this: under setting [1], 3.26; under setting [2], 3.12; under setting [3], 2.39; (compound: thalidomide) 1.01.

Regarding FSCPICGAYFTQKGNLLRHIKL [46F_47S_49P_50I_52G_53A_54Y_55F_67L_, Q9UKT9], the “log2 fold change of degron read counts” value by setting is: under setting [1], 2.23; under setting [2], 1.26; under setting [3], 2.17; (compound: thalidomide) 1.38.

(Values after the supplement of paper PMC12645437, “Orthogonal IMiD-Degron Pairs Induce Selective Protein Degradation in Cells” (ACS Chemical Biology, 2025).)
